# Assay outcomes: PubChem BioAssay, National Center for Advancing Translational Sciences (NCATS)
# This is a sample that favours compounds with a hit; in the whole collection about 12% have one here.
# PI5P4Ka inh = qHTS for Inhibitors of phosphatidylinositol 5-phosphate 4-kinase (PI5P4K); Phosphatidylinositol 5-phosphate 4-kinase type-2 alpha (Homo sapiens), P48426; PI5P4Kalpha enzyme, ADP-Glo luminescence, 60 min; active compounds read low; max response, %; 1.2% of 330,000 active; AID 652105, 2013; active = max response of -50% or lower; inconclusive = between -30% and -50%; inactive = -30% or higher; also: value at the top dose of about 77 µM
# Target sequence (P48426 whole entry, looked up): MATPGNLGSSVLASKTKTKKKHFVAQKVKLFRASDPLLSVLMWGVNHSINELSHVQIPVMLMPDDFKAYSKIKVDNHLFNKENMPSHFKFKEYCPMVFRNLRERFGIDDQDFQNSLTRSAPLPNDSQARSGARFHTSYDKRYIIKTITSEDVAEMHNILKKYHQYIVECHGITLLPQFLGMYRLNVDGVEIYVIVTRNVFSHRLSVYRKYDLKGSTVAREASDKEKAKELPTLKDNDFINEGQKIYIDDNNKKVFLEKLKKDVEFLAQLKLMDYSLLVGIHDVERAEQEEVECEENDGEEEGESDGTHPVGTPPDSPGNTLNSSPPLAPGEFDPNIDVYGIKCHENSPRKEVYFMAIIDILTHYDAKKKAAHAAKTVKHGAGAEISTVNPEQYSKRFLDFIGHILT
#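 Single end-point luminescence (ADP-Glo) quantified ADP from PI5P4Kalpha turnover; ATP 5 microM final, 1 h at RT, 0.1% CHAPS and 0.28 mM EGTA in HEPES pH 7.4.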
# G9a inh = qHTS Assay for Inhibitors of Histone Lysine Methyltransferase G9a; Histone-lysine N-methyltransferase EHMT2 (Homo sapiens), Q96KQ7; G9a H3K9 monomethylation, AlphaScreen, 2 h; Potency, µM (doses to about 102 µM), actives largely listed as inhibitors; 8.8% of 350,000 active; also: nearly all actives have a fitted effect of over 75% in size
#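 G9a (20 nM) preincubated 15 min RT with compounds, then 500 nM biotinylated H3K9 peptide and 20 uM SAM added; 2 h RT reaction. Monomethyl-H3K9 product detected by AlphaScreen with anti-H3K9me1 antibody, streptavidin donor and anti-rabbit IgG acceptor beads.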
# JMJD2A Tudor inh = qHTS Assay for Inhibitors of JMJD2A-Tudor Domain | Lysine-specific demethylase 4A (Homo sapiens), O75164 | AlphaScreen JMJD2A-Tudor / H3K4me3 peptide binding | Potency, µM (top dose mostly 114 µM), most hits filed as inhibitors | 4.4% of 390,000 active | AID 504339, 2011; also: nearly all actives have a fitted effect of over 50% in size
# BAZ2B block = qHTS Assay for Inhibitors of BAZ2B; Bromodomain adjacent to zinc finger domain protein 2B (Homo sapiens), Q9UIF8; AlphaScreen BAZ2B-H3K14Ac peptide displacement; Potency, µM (series often up to 114 µM), hits mostly inhibitors; 4.4% of 360,000 active; also: nearly all actives have a fitted effect of over 60% in size
#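 Complex of BAZ2B and biotin-H3K14Ac (50 nM apiece) forms over 30 min at RT, then faces library compounds up to 110 uM for another 30 min; AlphaScreen beads added, 20 min dark incubation, luminescence read.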
# HP1b binding inh = HTS for Inhibitors of HP1-beta Chromodomain Interactions with Methylated Histone Tails; AID 540317, 2011; Potency, µM (doses to about 114 µM), most hits filed as inhibitors; 0.56% of 390,000 active; AlphaScreen HP1-beta / biotin-H3K9me3 peptide binding; Chromobox protein homolog 1 (Homo sapiens), P83916; also: nearly all actives have a fitted effect of over 70% in size
# Target sequence (P83916 whole entry, looked up): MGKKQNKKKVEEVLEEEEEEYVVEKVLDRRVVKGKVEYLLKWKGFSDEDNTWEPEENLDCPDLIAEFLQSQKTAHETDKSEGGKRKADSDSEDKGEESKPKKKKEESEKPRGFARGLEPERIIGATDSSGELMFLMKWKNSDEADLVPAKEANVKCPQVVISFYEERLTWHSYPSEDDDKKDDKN
#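 Compound inhibition of the preformed complex between 50 nM HP1-beta and 50 nM biotinylated H3K9me3 peptide was read by AlphaScreen. Buffer was PBS pH 7.4 with 0.01% Tween-20. Incubations ran 30 min at room temperature, with 10 ug/mL donor/acceptor beads.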
# PLK1 PBD block = qHTS for Inhibitors of PLK1-PDB (polo-like kinase 1 - polo-box domain): Primary Screen; Potency, µM, most hits filed as inhibitors; Plk1 PBD binding of FITC phosphopeptide, fluorescence polarization; 2.8% of 360,000 active; also: series mostly up to about 57 µM; nearly all actives have a fitted effect of over 65% in size
# TbPYK inh = qHTS of Trypanosoma Brucei Inhibitors: Confirmatory Assay for Cherry-picked Compounds | 67% of 890 active | Potency, µM (top dose mostly 76.9 µM), actives largely listed as inhibitors | recombinant TbPYK, Kinase-Glo ATP luminescence | shares compounds with PLK1 PBD block; also: nearly all actives have a fitted effect of over 70% in size
# TbPYK orthogonal = qHTS of Trypanosoma Brucei Inhibitors: Orthogonal Assay for Cherry-picked Compounds | shares compounds with PLK1 PBD block | recombinant TbPYK, ADP-Glo luminescence, 60 min | Potency, µM (titrated, usually from 76.9 µM), hits mostly inhibitors | 62% of 890 active; also: nearly all actives have a fitted effect of over 75% in size
# Numbers stand for hits; 0 = inactive; ? = inconclusive; - = no result shown; [ ] = dose if it differs, or a comment. Unless noted, calls follow the shape of the dose curve; as a rule, active = well fitted curve in the direction sought with a large enough effect; inconclusive = small, poorly fitted or top-dose-only effect, or another doubt; inactive = no such curve, though single readings can be large; an effect the other way counts as inactive or inconclusive.
SMILES,PI5P4Ka inh,G9a inh,JMJD2A Tudor inh,BAZ2B block,HP1b binding inh,PLK1 PBD block,TbPYK inh,TbPYK orthogonal
COCCNC(=O)C1(C)CCN(C(=O)c2cccc(C)c2C)C1 (configuration not stated),0,-,-,-,-,0,-,-
Oc1ccc(C23CC4CC(CC(C4)C2)C3)cc1O,0,0.708µM,22.4µM,?,?,0,20µM,20µM
CCCCCCCCSC1=CC(=O)C(OC)=C(OC)C1=O,?,-,-,-,-,2.38µM,2.82µM,3.98µM
O=[N+]([O-])c1cccc(-c2nnc(-c3ccccc3)o2)c1,0,0,0,0,0,0,-,-
COc1ccccc1N1CCN(c2ncnc3c2cnn3-c2cccc(Cl)c2)CC1,-,0,0,0,0,-,-,-
Cc1[nH]c2ccccc2c1C1=CC(=O)C=CC1=O,-97.0,-,3.16µM,-,?,3.36µM,0.562µM,2.82µM
COc1ccc(NC(=O)Nc2ccccc2SC)c(OC)c1,0,0,0,0,0,?,-,-
O=C1CCCCCCC1Sc1ccccc1[N+](=O)[O-] (configuration not stated),0,11.2µM,0[11.4 µM],?,?,?,12.6µM,?
COc1ccc(C(Nc2ccccn2)c2oc(CO)cc(=O)c2O)cc1 (configuration not stated),0,1µM,8.9µM,?,?,24µM,0,0
CCc1nn2c(=O)cc(N3C(C)CNCC3C)nc2s1 (configuration not stated),-,-,0,-,-,-,-,-
Cc1nc(Nc2nc3ccccc3o2)nc(C)c1C,0,0,?,0,0,29.9µM,0,0
O=C(Nc1ccc(C(=O)N2CCCC2)cc1)c1ccccc1F,-,?,0,0,0,0,25µM,0
Cc1ccc(S(=O)c2ccc([N+](=O)[O-])c3nonc23)cc1 (configuration not stated),-99.9,-,-,-,-,1.5µM,0,11.2µM
Clc1nssc1=Nc1nncs1,-55.3,0[0.501 µM],22.4µM,50.1µM,?,2.38µM,2µM,5.01µM
Cc1c(CBr)[n+](=O)c2c(n1[O-])C(Br)CCC2Br (configuration not stated),0,7.94µM,20µM,28.2µM,0,26.7µM,1.12µM,3.55µM
CC1(C)C2CCC1(C)C(OC(=O)C[n+]1ccccc1N)C2 (configuration not stated),0,0,0[11.4 µM],0,0,0,-,-
COc1cccc(CNC(=O)[C@@H]2CCCN2C(=O)[C@H]2CCCCN2C(=O)c2cccc3ccccc23)c1,0,-,-,-,-,0,-,-
N#Cc1cccc(N=c2ssnc2Cl)c1,-76.9,0.891µM,12.6µM,28.2µM,?,1.68µM,8.91µM,7.08µM
O=C(COC(=O)c1ccco1)Nc1cccc(S(=O)(=O)N2CCOCC2)c1,0,-,-,-,-,0,-,-
O=C(CN(C(=O)CCC(=O)Nc1ccccn1)c1ccc2c(c1)OCO2)NCc1ccc(F)cc1,0,0,0,0,0,0,-,-
C=C1C[C@@]23CC[C@H]4[C@@](C)(CCC[C@@]4(C)C(=O)OC4OC(CO)C(O)C(O)C4O)[C@@H]2CC[C@]1(OC1OC(CO)C(O)C(O)C1OC1OC(CO)C(O)C(O)C1O)C3 (some centres not stated),-,0,-,-,-,-,-,-
CN(C)c1ccc(C(c2ccc(N(C)C)cc2)C(O)c2ccccc2)cc1 (configuration not stated),0,-,22.4µM,-,?,0,2.82µM,?
COc1ccc(COc2cc(-c3cccc(OC)c3)nc3ccc(NC(C)=O)cc23)cc1,0,0,?,0,0,0,-,-
O=C(O)c1ccc(CSc2nnc(-c3cccnc3)n2-c2ccc(Br)cc2)cc1,0,0[12.7 µM],?,0,0,0,2.51µM,3.55µM
O=C(CSc1nc(=O)n(Cc2ccncc2)c2c1CCC2)Nc1ccc(F)cc1F,-,0,0,0,0,-,-,-
SMILES,PI5P4Ka inh,G9a inh,JMJD2A Tudor inh,BAZ2B block,HP1b binding inh,PLK1 PBD block,TbPYK inh,TbPYK orthogonal
CCOc1ccc(NC(=O)c2c3c(nc4ccccc24)CCC3)cc1,0,?,0,0,0,0,-,-
CC(=O)c1cccc(NC(=O)C2CCCN2S(=O)(=O)c2cccs2)c1 (configuration not stated),0,-,-,-,-,0,-,-
Cc1cccc(-n2nnc(-c3nc(-c4cccs4)no3)c2N)c1,-,0,0,0,0,-,-,-
COc1cccc(OCc2cc(C(=O)NC(C)c3cnn(C)c3C)no2)c1 (configuration not stated),0,0,0,0,0,0,-,-
Cc1snc(SCC(=O)c2ccc([N+](=O)[O-])cc2)c1C#N,-57.3,1.78µM,0[11.4 µM],14.1µM,?,9.47µM,17.8µM,20µM
COc1cccc(C(c2sc3nc(C)nn3c2O)N2CCc3ccccc3C2)c1 (configuration not stated),?,3.98µM,20µM,0,50.1µM,?,20µM,25.1µM
N#C/C(=C/c1ccc(N2CCCCCC2)o1)c1ccc(Cl)cc1,-,7.94µM,39.8µM,44.7µM,0,0,?,35.5µM
